Measured values as given in PubChem BioAssay.
The source made the active and inactive calls.

Legend:
[1] = molecular target: Albumin (Bos taurus) (UniProt P02769); assay: bovine serum albumin binders on microarray, profiling panel, artefact control for SMM control protein annotation, biochemical, small-molecule microarray, Alexa647 label, 635/667 nm fluorescence (AID 1118); conditions: BSA-A647 binding, fluorescence 635 nm, higher = more signal;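 note: score merges 667 nm emission intensity and signal-to-noise per printed compound spot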
Albumin (Bos taurus), sequence (P02769 whole entry, looked up): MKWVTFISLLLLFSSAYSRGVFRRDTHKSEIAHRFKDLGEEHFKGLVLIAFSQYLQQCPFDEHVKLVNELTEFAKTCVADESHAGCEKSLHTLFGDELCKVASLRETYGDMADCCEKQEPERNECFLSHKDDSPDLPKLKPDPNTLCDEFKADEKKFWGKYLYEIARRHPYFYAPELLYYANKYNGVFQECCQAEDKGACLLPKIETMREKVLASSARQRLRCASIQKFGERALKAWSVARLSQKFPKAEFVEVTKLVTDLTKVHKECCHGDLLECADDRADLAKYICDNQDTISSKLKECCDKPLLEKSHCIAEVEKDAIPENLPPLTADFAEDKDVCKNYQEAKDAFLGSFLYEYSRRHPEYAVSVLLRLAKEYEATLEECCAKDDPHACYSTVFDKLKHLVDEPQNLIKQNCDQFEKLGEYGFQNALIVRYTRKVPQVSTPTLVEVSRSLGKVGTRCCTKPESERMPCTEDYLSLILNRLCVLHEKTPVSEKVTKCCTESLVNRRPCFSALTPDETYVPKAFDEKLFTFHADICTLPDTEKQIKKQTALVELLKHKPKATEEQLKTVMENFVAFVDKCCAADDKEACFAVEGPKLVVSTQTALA

[2] = small-molecule microarray binders of probe aXIP, primary screen, biochemical, NeuroSMM set, 635/667 nm fluorescence (AID 1119); conditions: higher = more signal, called active from +8 up or from −8 down;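 note: probe is the protein aXip251-270 applied at 1 µg/mL to compound-printed slides; binding of probe to printed compounds measured as 667 nm fluorescence plus signal to noise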
[3] = small-molecule binders of probe aNOTCH3, primary screen, biochemical, small-molecule microarray, 635/667 nm fluorescence (AID 1120); conditions: higher = more signal;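 note: probe is a biotin-tagged antibody raised against NOTCH3 rather than NOTCH3 protein; score merges spot fluorescence near 667 nm with spot signal to noise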
[4] = small-molecule binders of probe aNOTCH2, primary screen, biochemical, small-molecule microarray, 635/667 nm fluorescence (AID 1121); conditions: higher = more signal;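 note: score merges feature fluorescence read at 667 nm with its signal to noise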
[5] = molecular target: Carbonic anhydrase 2 (Homo sapiens) (UniProt P00918); assay: CAII small-molecule binders, profiling panel, biochemical, small-molecule microarray, Alexa647-labelled CAII (AID 1122); conditions: CAII-A647 binding fluorescence, higher = more signal
[6] = COS7 lysate on small-molecule microarray, probe aHis, 635 nm (AID 1123); conditions: COS7 cell lysate, fluorescence, higher = more signal;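 note: z-score combines 667nm fluorescence intensity with signal-to-noise per printed compound spot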
[7] = compound binding in COS7 lysate, probe aLAP1, primary screen, cell lysate, small-molecule microarray (AID 1124); conditions: probe aLAP1, fluorescence, higher = more signal;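 note: lysate comes from COS7 cells expressing LAP1 and is applied at 0.3 µg/mL; score merges spot fluorescence near 667 nm with signal-to-noise over triplicate slides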
[8] = system: Sam68 (KHDRBS1); assay: Sam68 small-molecule binders, primary screen, biochemical, small-molecule microarray, 635 nm fluorescence (AID 1125); conditions: small-molecule microarray binding, higher = more signal;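 note: score merges 667 nm channel intensity with signal to noise over triplicate slides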
[9] = system: Chordin-like protein 2 (CHRDL2); assay: CHRDL2 small-molecule binders, primary screen, biochemical, small-molecule microarray, 635 nm fluorescence (AID 1126); conditions: small-molecule microarray binding, fluorescence 635 nm; higher = more signal;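 note: printed compound slides probed with Chrdl2 protein at 4 µg/mL for 1 h at 4 C; score merges 667 nm emission intensity with signal to noise over three replicate slides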
[10] = molecular target: Concanavalin-A (Canavalia ensiformis) (UniProt P02866); assay: ConA small-molecule binders, primary screen, artefact control for SMM control protein annotation, biochemical, small-molecule microarray, Alexa647 label, 635 nm (AID 1127); conditions: ConA-A647 binding fluorescence, higher = more signal;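 note: z combines 667 nm emission intensity with signal-to-noise across three replicate slides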
Concanavalin-A (Canavalia ensiformis), sequence (P02866 whole entry, looked up): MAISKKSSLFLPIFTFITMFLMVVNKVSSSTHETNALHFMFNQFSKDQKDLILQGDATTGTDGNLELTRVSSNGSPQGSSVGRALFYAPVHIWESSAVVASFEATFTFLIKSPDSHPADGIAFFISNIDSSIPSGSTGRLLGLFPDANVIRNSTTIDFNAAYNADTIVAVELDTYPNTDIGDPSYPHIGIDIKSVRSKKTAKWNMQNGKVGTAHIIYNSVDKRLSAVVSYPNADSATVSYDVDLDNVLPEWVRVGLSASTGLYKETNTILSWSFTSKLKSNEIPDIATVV

[11] = anti-His antibody binders, primary screen, artefact control for SMM control protein annotation, biochemical, small-molecule microarray, 635 nm fluorescence (AID 1128); conditions: anti-His Alexa647 antibody binding, higher = more signal;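 note: score merges feature fluorescence with signal-to-noise for each printed compound spot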
[12] = system: Human papillomavirus type 1a E7 protein (residues 1-88); assay: HPV1a E7 small-molecule binders, primary screen, biochemical, small-molecule microarray, residues 1-88, 635 nm (AID 1129); conditions: small-molecule microarray binding, fluorescence 635 nm; higher = more signal
[13] = molecular target: Focal adhesion kinase 1 (Homo sapiens) (UniProt Q05397); assay: small-molecule microarray binders of FAK, primary screen, biochemical, 635/667 nm fluorescence, BSA, DTT (AID 1130); conditions: PTK2 binding, 635 nm fluorescence, higher = more signal;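 note: composite of spot emission at 667 nm and signal to noise over triplicate slides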
Focal adhesion kinase 1 (Homo sapiens), sequence (Q05397 whole entry, looked up): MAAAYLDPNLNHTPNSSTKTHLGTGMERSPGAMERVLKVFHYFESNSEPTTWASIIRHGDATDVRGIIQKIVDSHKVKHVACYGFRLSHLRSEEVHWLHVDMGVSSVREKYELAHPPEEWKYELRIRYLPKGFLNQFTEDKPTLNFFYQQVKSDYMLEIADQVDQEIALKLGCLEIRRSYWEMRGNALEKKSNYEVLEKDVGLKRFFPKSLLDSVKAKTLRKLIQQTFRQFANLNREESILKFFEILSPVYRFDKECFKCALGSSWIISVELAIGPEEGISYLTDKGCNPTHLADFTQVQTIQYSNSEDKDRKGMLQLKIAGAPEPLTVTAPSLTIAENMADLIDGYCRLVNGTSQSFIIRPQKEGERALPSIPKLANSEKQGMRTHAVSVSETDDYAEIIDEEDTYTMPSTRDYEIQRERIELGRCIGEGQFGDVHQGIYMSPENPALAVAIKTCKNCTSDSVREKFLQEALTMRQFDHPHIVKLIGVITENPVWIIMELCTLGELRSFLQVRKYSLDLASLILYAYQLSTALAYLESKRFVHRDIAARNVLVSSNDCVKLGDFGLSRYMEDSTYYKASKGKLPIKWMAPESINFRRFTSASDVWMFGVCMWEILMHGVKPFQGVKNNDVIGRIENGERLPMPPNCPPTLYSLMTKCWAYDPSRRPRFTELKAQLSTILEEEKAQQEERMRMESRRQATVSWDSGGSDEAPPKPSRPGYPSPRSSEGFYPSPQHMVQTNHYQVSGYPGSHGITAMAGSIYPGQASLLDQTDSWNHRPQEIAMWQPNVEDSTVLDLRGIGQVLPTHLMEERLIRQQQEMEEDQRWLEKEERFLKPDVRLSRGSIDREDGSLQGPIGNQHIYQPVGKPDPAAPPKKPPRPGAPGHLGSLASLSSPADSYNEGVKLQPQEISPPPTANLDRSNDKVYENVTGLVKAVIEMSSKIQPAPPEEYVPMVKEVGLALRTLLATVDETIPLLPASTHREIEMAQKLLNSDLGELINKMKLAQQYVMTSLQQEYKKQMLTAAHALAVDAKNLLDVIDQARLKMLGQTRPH

[14] = system: Fibrinogen (Alexa647-labelled); assay: fibrinogen binders on compound microarrays, profiling panel, artefact control for SMM control-protein annotation, biochemical, small-molecule microarray, 635/667 nm fluorescence (AID 1131); conditions: fibrinogen-A647 binding fluorescence, higher = more signal;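 note: z-score merges 667 nm fluorescence with per-spot signal-to-noise over triplicate slides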
[15] = molecular target: Follistatin (Homo sapiens) (UniProt P19883); assay: follistatin binders on small-molecule microarrays, primary screen, biochemical, small-molecule microarray, 635/667 nm fluorescence (AID 1132); conditions: FST binding, 635 nm fluorescence, higher = more signal
Follistatin (Homo sapiens), sequence (P19883 whole entry, looked up): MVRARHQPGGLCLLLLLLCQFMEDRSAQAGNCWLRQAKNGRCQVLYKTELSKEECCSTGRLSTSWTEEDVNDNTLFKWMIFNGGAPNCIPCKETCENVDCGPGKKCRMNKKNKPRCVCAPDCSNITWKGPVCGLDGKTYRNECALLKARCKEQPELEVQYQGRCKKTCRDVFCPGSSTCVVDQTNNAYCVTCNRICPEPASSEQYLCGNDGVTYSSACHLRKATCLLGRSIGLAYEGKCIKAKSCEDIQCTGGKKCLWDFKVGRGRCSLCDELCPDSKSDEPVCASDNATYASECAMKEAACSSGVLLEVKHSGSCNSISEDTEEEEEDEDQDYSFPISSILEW

[16] = molecular target: Fibroblast growth factor 2 (Homo sapiens) (UniProt P09038); assay: FGF2 binders on small-molecule microarrays, primary screen, biochemical, small-molecule microarray, 635/667 nm fluorescence (AID 1133); conditions: small-molecule microarray binding, FGF2, fluorescence 635/667; higher = more signal
Fibroblast growth factor 2 (Homo sapiens), sequence (P09038 whole entry, looked up): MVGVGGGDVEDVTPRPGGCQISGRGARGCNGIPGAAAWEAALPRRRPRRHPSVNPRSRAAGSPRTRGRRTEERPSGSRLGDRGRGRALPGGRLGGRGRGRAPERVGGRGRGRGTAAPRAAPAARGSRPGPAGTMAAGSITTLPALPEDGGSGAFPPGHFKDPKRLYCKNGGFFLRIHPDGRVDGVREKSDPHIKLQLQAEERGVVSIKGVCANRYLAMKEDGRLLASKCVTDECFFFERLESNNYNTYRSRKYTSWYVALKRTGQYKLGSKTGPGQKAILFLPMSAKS

[17] = mitochondrial membrane potential change in A549 cells, profiling panel, cell-based, JC-1 fluorescence, basal, 24 h, 100 nL (AID 1138); conditions: higher = more signal;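 note: A549 lung adenocarcinoma cells under basal conditions with no added stimulus; test concentration not given here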
[18] = system: Lefty1; assay: Lefty1 binders on small-molecule microarrays, primary screen, biochemical, small-molecule microarray, 635/667 nm fluorescence (AID 1139); conditions: small-molecule microarray binding, fluorescence 635/667; higher = more signal
[19] = system: wheat germ agglutinin (Triticum aestivum), Alexa647-labelled; assay: wheat germ agglutinin binders on compound microarrays, profiling panel, artefact control for SMM control-protein annotation, biochemical, small-molecule microarray, 635/667 nm fluorescence (AID 1140); conditions: WGA-A647 binding, 635 nm fluorescence, higher = more signal;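 note: score merges 667 nm feature emission with signal to noise over triplicate slides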
[20] = molecular target: Luciferin 4-monooxygenase (Photinus pyralis) (UniProt P08659); assay: firefly luciferase enzyme inhibitors, primary screen, biochemical, luminescence, purified enzyme, 2006 set (AID 1141); conditions: SteadyGlo luminescence, 30 min, higher = more signal, called active from +8 up or from −8 down;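 note: cell-free assay with purified firefly luciferase at 100 ng per well in PBS; test concentration not given here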
Luciferin 4-monooxygenase (Photinus pyralis), sequence (P08659 whole entry, looked up): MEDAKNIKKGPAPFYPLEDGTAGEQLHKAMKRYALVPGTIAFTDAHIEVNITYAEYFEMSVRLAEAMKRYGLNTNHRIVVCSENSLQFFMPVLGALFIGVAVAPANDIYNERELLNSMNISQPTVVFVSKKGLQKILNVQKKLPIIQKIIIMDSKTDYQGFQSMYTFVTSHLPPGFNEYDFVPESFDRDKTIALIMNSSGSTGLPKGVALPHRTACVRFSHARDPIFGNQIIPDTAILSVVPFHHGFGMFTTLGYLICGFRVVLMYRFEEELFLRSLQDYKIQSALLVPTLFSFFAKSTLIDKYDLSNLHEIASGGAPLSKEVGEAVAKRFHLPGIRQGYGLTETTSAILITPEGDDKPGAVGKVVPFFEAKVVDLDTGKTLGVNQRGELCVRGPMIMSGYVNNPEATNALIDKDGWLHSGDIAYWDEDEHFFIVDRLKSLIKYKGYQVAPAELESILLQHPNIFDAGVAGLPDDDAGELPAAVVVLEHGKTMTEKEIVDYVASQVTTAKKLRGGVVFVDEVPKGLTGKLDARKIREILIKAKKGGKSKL

Row | Compound | composite z-score [1] | composite Z-score [2] | composite z-score [3] | composite z-score [4] | composite z-score [5] | composite z-score [6] | composite z-score [7] | composite z-score [8] | composite z-score [9] | composite z-score [10] | composite z-score [11] | composite z-score [12] | composite z-score [13] | composite z-score [14] | composite z-score [15] | composite z-score [16] | z-score [17] | composite z-score [18] | composite z-score [19] | z-score [20]
1 | CC(C)C[C@@H]1NC(=O)[C@@H]2C[C@H](C(=O)NCCCC[N+](C)(C)C)[C@H](c3cccc(OCCO)c3)N2C1=O | -1.59 | 0.0578 (inactive) | 0.116 | -0.0999 | 0.479 | 0.432 | 0.255 | 0.82 | 1.44 | 0.496 | 2.63 | 0.235 | -0.584 | -0.173 | 1.45 | 1.38 | -0.69 | 1.47 | -0.445 | -0.45 (inactive)
2 | Cc1ccccc1C(O)C1C=CC2C(=O)N(C)C(=O)C2N1Nc1ccc([N+](=O)[O-])cc1[N+](=O)[O-] (stereo not given) | 0.953 | 0.451 (inactive) | 0.338 | -0.108 | 0.671 | 2.47 | 0.288 | 1.29 | -0.723 | 1.16 | 0.509 | 1.27 | 0.646 | 1.02 | 0.674 | -0.38 | 0.668 | -0.167 | 0.913 | 0.147 (inactive)
3 | C[N+](C)(C)CCCCNC(=O)[C@H]1C[C@H]2C(=O)NCC(=O)N2[C@H]1c1ccc(O)cc1 | -1.48 | 0.586 (inactive) | 0.175 | -0.0457 | 0.568 | 1.56 | 1.01 | 0.852 | 1.39 | 1.14 | 3.01 | 0.241 | -0.169 | -0.0907 | 1.41 | 1.91 | 0.244 | 1.49 | -0.287 | -0.367 (inactive)
4 | CCCCC(=C=CC[C@H](O)c1ccccc1OCCO)C[C@H](O)c1ccccn1 | 0.0165 | -0.452 (inactive) | 0.0311 | -0.164 | 0.557 | -0.137 | 0.271 | -0.0949 | 0.547 | 0.319 | 0.299 | 0.0909 | -0.255 | -0.196 | 1.29 | 1.37 | 0.717 | 1.15 | 0.458 | -0.109 (inactive)
5 | C[N+](C)(C)CCCC[C@@H]1NC(=O)[C@@H]2C[C@H](C(=O)O)[C@H](c3cccc(OCCO)c3)N2C1=O | -1.33 | 1.31 (inactive) | -0.324 | 0.0022 | 0.49 | 0.64 | 0.303 | -0.0913 | 0.451 | 1.02 | 0.0065 | -0.586 | -0.466 | -1.46 | 1.45 | 1.5 | 1.08 | 0.135 | 0.218 | -1.99 (inactive)
6 | C=C(COC)/C(=C/C[C@@H](OC(=O)c1ccncc1)c1cccc(OCCO)c1)c1cc(C(=O)OC)ccc1OC | -0.431 | 0.135 (inactive) | 0.0297 | -0.147 | 0.646 | -0.0596 | 0.996 | 1.24 | 0.699 | 0.206 | 0.0301 | 0.942 | -0.0044 | 0.199 | 1.42 | 2 | 1.28 | 1.63 | 0.181 | -1.11 (inactive)
7 | CC(C)c1ccc(NN2C(C(O)c3cccs3)C=CC3C(=O)N(c4ccccc4)C(=O)C32)cc1 (stereo not given) | 0.772 | 0.302 (inactive) | 0.319 | -0.136 | 0.76 | 2.06 | 0.665 | 1.31 | -0.127 | 1.13 | 0.548 | 1.24 | 0.814 | 1.03 | 0.963 | -0.737 | -1.13 | 0.0247 | 1.06 | -0.893 (inactive)
8 | CCN(CC)c1ccc(N2CC=CC34O[C@@H]5/C=C\CCCOC(=O)C5[C@H]3C(=O)N(CCCCCCO)[C@@H]4C2=O)cc1 (stereo not given in full) | 0.248 | 0.703 (inactive) | -0.194 | -0.145 | 0.898 | 0.846 | 0.613 | -0.32 | -2.28 | -0.642 | 1.27 | -0.299 | -0.177 | -0.801 | -1.21 | -0.616 | 1.1 | -0.324 | -0.22 | -1.9 (inactive)
9 | COC(=O)C(CC#Cc1ccc2c(c1)[C@]1(C(=O)N2)[C@H](c2ccc(O)cc2)N2[C@H](c3ccccc3)[C@H](c3ccccc3)OC(=O)[C@H]2[C@@H]1C(=O)O)C(=O)OC | 0.587 | 0.877 (inactive) | 0.18 | -0.0891 | 0.766 | 1.07 | 0.308 | 0.318 | -0.3 | 0.819 | 0.124 | 0.56 | 0.318 | 0.298 | 0.879 | -0.12 | -0.233 | 0.369 | -0.22 | -0.462 (inactive)
10 | C[C@@H]1ON(c2ccccc2)[C@H](c2ccccc2)[C@H]1C(=O)N1C(=O)OC[C@H]1Cc1ccccc1 | 0.215 | 0.477 (inactive) | -0.0057 | -0.14 | 0.303 | 0.514 | -0.0985 | 0.885 | 0.447 | 0.603 | 0.39 | 0.569 | 0.507 | -0.178 | 0.586 | 0.375 | 2.24 | 0.675 | 0.237 | 0.549 (inactive)
11 | COCCCNC(=O)[C@]1(Cc2ccccc2)N=C(c2ccc(OCCCO)cc2)O[C@@H]1c1ccccc1N=[N+]=[N-] | 0.855 | 0.454 (inactive) | 0.0999 | -0.106 | 0.502 | 0.0137 | 0.287 | 1.29 | -0.26 | 1.1 | 0.36 | 1.22 | -0.0142 | 0.977 | 1.25 | 0.401 | -0.141 | 0.276 | 0.544 | -4.67 (inactive)
